Assay outcomes from PubChem BioAssay.
NCOA2 inhibitor: inhibition of GAL4-SRC2 driven luciferase reporter, primary screen, SRC2 inhibitor project, cell-based, luminescence; Nuclear receptor coactivator 2 (Homo sapiens), Q15596; HEK293 GAL4-SRC2 luciferase reporter; inhibition, % at 9 µM; 370,000 compounds, 0.17% hits;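 active = inhibition above the mean inhibition of all tested compounds plus 3 SD, set per campaign, cut at about 52% in these data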;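 also: 0% = DMSO treated cells and 100% = cells given Gossypol at 36 µM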
NCOA1 inh: SRC1 coactivator transcriptional activity inhibitors, primary screen, cell-based, luminescence; Nuclear receptor coactivator 1 (Homo sapiens), Q15788; HEK293 GAL4-SRC1 luciferase reporter; inhibition, % at 3.6 µM; 360,000 compounds, 0.12% hits; AID 588354, 2011;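 active = inhibition above the campaign mean plus 3 SD, with each screening campaign given its own cutoff, cut at about 60% in these data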;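 also: 0% = DMSO treated cells and 100% = gossypol at 36 µM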
NCOA3 inh: SRC3 coactivator transcriptional activity inhibitors, primary screen, cell-based, luminescence. Nuclear receptor coactivator 3 (Homo sapiens), Q9Y6Q9. HEK293 GAL4-SRC3 luciferase reporter. inhibition, % at 3.6 µM. 360,000 compounds, 0.17% hits;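 active = inhibition above a per-campaign cutoff, the mean of all compounds plus 3 SD, cut at about 60% in these data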;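 also: 0% = DMSO-treated cells and 100% = gossypol-treated cells at 36 µM; higher means less SRC3-driven luciferase light from the GAL4 reporter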
Efflux pump inh: inhibitors of Candida efflux pumps in yeast, primary screen, S. cerevisiae, Nile Red, multiplex; S. cerevisiae Candida pump triplex; inhibition, % at 10 µM; 330,000 compounds, 0.44% hits; AID 485275, 2010;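 active = plate passing quality check with inhibition over a set limit, or well fluorescence over plate mean plus 4 SD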;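 also: Nile Red retained in pooled yeast measured as flow cytometry median fluorescence; 0% = buffer negative control and 100% = Enniatin B positive control; higher means more Nile Red kept so more efflux inhibition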
LRH-1 inv ag: LRH-1 (NR5A2) inverse agonists, primary screen, cell-based, luminescence, HEK293T, StAR-luciferase reporter; Nuclear receptor subfamily 5 group A member 2 (Homo sapiens), O00482; inhibition, % at 3.6 µM; 360,000 compounds, 0.13% hits; LRH-1 transfected, 24 h;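 active = inhibition above the mean inhibition of all tested compounds plus 3 SD, cut at about 73% in these data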;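 also: 0% = DMSO wells and 100% = reporter-only cells lacking LRH-1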
NR2F2 inh: NR2F2 transcriptional activity inhibitors, primary screen, cell-based, luciferase reporter, HEK293T, luminescence; COUP transcription factor 2 (Homo sapiens), P24468; HEK293T NGFI-A luciferase reporter; inhibition, % at 8.6 µM; 370,000 compounds, 0.7% hits;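 active = inhibition above a per-plate cutoff, mean inhibition of test wells between control levels plus 3 SD, cut at about 38% in these data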;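 also: cells cotransfected with COUP-TFII expression vector driving the NGFI-A reporter; 0% = median of COUP-TF2 test wells and 100% = reporter-only cells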
Numbers without * were called inactive; . = no result given. Shown are actives, neighbours in structure and some others; about 1.2% of the full set was active somewhere.

SMILES | NCOA2 inhibitor | NCOA1 inh | NCOA3 inh | Efflux pump inh | LRH-1 inv ag | NR2F2 inh
COc1ccc(C2C(C(C)=O)=C(C)N=c3s/c(=C\c4cc(C)n(C)c4C)c(=O)n32)c(OC)c1 (centres undefined) | -11 | -16 | 19 | 2.5* | -22 | 8
COC(=O)C1CCC(=S)N1C(=O)c1ccccc1 (centres undefined) | -3 | -24 | 3 | 0 | -20 | -4
COc1ccc2[nH]c3c(c2c1)CCNC3=O | 31 | 53 | 65* | 0 | 36 | 16
Cc1cc(C)c(S(=O)(=O)N2CCN(C(=O)C(C)Cn3cncn3)CC2)c(C)c1 (centres undefined) | -17 | 4 | 3 | 0 | -3 | 1
COc1ccc(CC(=O)N(Cc2ccccc2)c2ccccc2C(=O)Nc2cc(OC)ccc2OC)cc1 | -2 | . | . | . | . | -11
CCCC(=O)NC(c1ccccc1OC)c1ccc2cccnc2c1O (centres undefined) | . | 39 | 53 | 0 | 80* | .
Cc1[nH]c(=O)c(C(=O)/C=C/c2ccccc2F)c2c1CCCC2 | 61* | 62* | 87* | 0 | 65 | 27
CCN(c1ccccc1)S(=O)(=O)c1ccc(C(=O)Nc2cccc(NC(C)=O)c2)cc1 | 1 | -14 | 15 | 0 | -8 | 7
Cc1cccc(NC(=O)CNC(=O)Cc2ccc(S(=O)(=O)N3CCOCC3)s2)c1C | 12 | -1 | 7 | 0 | 14 | -9
CCN(CC)c1ccc(/C=N/Nc2nc(C)cc(=O)[nH]2)c(O)c1 | 46 | 81* | 84* | 0 | 33 | -2
CC(C)OC(=O)c1ccc(NCc2cc(O)ccc2O)cc1 | 60* | -65 | -13 | . | -18 | 22
Cc1ccc(S(=O)(=O)N2CCN(C(=O)CC(C)(C)C)CC2)cc1 | -4 | -18 | 6 | 0 | 4 | -2
O=S(=O)(c1ccc(NC(=S)NCc2cccnc2)cc1)N1CCCCC1 | 48 | 67* | 46 | 0 | 73* | 18
CCOC(=O)N1CCC(NS(=O)(=O)c2cc3c(cc2Br)CCN3C(=O)CC)CC1 | -14 | -4 | -14 | . | 0 | 4
C/C(=N\Nc1nc2ccccc2[nH]1)c1ccccn1 | -59 | 75* | 79* | 0 | 84* | -43
Cc1cc(C)c2sc(NNC(=O)c3ccc(S(=O)(=O)N4CCc5ccccc5C4)cc3)nc2c1 | 38 | 70* | 81* | 0 | 70 | -19
Cc1ccc(C)c(N2CCN(C(=O)c3cccn4c(=O)c5sccc5nc34)CC2)c1 | 10 | 4 | 7 | 0 | 4 | 4
Cc1ccc(SC[C@H](Cc2ccccc2)N2CC[C@@H](C)CCC2=O)cc1 | 0 | -3 | 14 | 0 | 4 | 4
CC[C@@]1(O)C(=O)OCc2c1cc1n(c2=O)Cc2cc3c(N)cccc3nc2-1 | 47 | 58 | 73* | 0 | 91* | 12
COc1ccccc1-c1nnc(Sc2nc([N+](=O)[O-])nn2C)o1 | 65* | 64* | 73* | 0 | 75* | 12
COc1cc(C(c2sc3nc(C)nn3c2O)N2CCOCC2)cc(OC)c1OC (centres undefined) | 3 | -1 | -11 | 0 | 14 | -1
COc1cccc(N2CCN(c3c(C#N)c(C(F)(F)F)nn3C)CC2)c1 | 35 | 36 | 31 | 0 | -7 | 51*
COc1cccc(/C=N/Nc2ncnc3scc(-c4ccccc4)c23)c1O | 28 | 85* | 88* | 0 | 98* | -6
COc1ccc(Cl)c(Cn2c(NCc3ccco3)nc3c2c(=O)n(C)c(=O)n3C)c1 | -23 | 1 | -1 | 0 | -8 | -3
O=C(Nc1cccc(F)c1)c1cc(S(=O)(=O)NCCC2=CCCCC2)ccc1F | 28 | 10 | 26 | 0 | 23 | 35
SMILES | NCOA2 inhibitor | NCOA1 inh | NCOA3 inh | Efflux pump inh | LRH-1 inv ag | NR2F2 inh
COc1ccc(NCc2ccc(OC)c(OC)c2)cc1 | . | . | . | 7.5* | . | .
C=CC[C@@H]1C=C(C)C[C@H](C)C[C@H](OC)[C@H]2O[C@@](O)(C(=O)C(=O)N3CCCC[C@H]3C(=O)O[C@H](/C(C)=C/[C@@H]3CC[C@@H](O)[C@H](OC)C3)[C@H](C)[C@@H](O)CC1=O)[C@H](C)C[C@@H]2OC | . | . | . | 1.1* | . | .
COC(C(=O)C(O)C(C)O)C1Cc2cc3cc(OC4CC(OC5CC(O)C(O)C(C)O5)C(O)C(C)O4)c(C)c(O)c3c(O)c2C(=O)C1OC1CC(OC2CC(OC3CC(O)C(OC)C(C)O3)C(O)C(C)O2)C(O)C(C)O1 (centres undefined) | 32 | 75* | 86* | . | 98* | -11
Cc1c(C(=O)NCc2cccc(Cl)c2)sc(=O)n1Cc1ccc(C(=O)N(C)C)cc1 | 7 | -6 | 4 | . | -21 | 27
CN1CCN(CC#CCn2c3ccccc3c3ccccc32)CC1 | -27 | 3 | 11 | 0 | -10 | 5
CCN(CC)S(=O)(=O)c1ccc(/C=C/C(=O)O)cc1 | 23 | 1 | 3 | 0 | 0 | 3
CC[C@@]1(O)C(=O)OCc2c1cc1n(c2=O)Cc2cc3c(CN(C)C)c(O)ccc3nc2-1 | 45 | 22 | 71* | 0 | 86* | -5
CC(NC(=O)CCc1nnc(-c2ccc(-c3ccccc3)cc2)o1)c1nc2ccccc2[nH]1 (centres undefined) | 67* | -20 | -7 | 0 | 4 | 35
CCN1CCN(CC(O)COCC2COc3ccccc3O2)CC1 (centres undefined) | 16 | 2 | 1 | 0 | -8 | 8
N#CC1=C(N)C(C#N)(C#N)C(c2cccnc2)C2CC(c3ccccc3)CC=C12 (centres undefined) | . | 65* | 62* | 0 | 28 | .
O=C(CNC(=O)c1ccccc1Cl)OCC(=O)N1CCc2ccccc21 | -23 | -5 | -39 | 0 | -9 | -8
CC(C)C(NC(=O)c1ccccc1)C(=O)N1CCN(C/C=C/c2ccccc2)CC1 (centres undefined) | -21 | 0 | -24 | 0 | -3 | 14
COc1ccc2cc3cc(C(=O)NCCc4ccc(OC)c(OC)c4)oc3nc2c1 | -2 | 37 | 29 | 0 | 3 | 54*
Cc1cccnc1NC(=O)CNC(=O)COc1ccccc1 | -5 | -9 | 7 | 0 | -15 | -17
CN(Cc1cnc2nc(N)nc(N)c2n1)c1ccc(C(=O)NC(CCC(=O)O)C(=O)O)cc1C(F)(F)F (centres undefined) | -16 | 67* | 73* | . | 45 | -20
NC(=O)CSc1ccc(S(=O)(=O)N2CCOCC2)cn1 | -19 | -9 | 10 | 0 | 8 | 15
COc1cc(Nc2nc(-c3ccccc3)c3cc(C)ccc3n2)cc(OC)c1OC | 93* | 13 | 7 | 0 | 5 | -3
COc1ccc(-c2cn[nH]c2-c2ccc(O)cc2O)cc1 | 54* | 55 | 48 | 0 | 9 | 19
COc1ccc(CCNC(=O)COC(=O)c2ccc(OC)cc2OC)cc1 | 2 | -6 | -6 | . | -19 | -8
